# Shown are actives, neighbours in structure and some others; about 3% of the full set was active somewhere.
# Peg3 promoter – Peg3 promoter activity inhibition. inhibition, % at 20 µM. HeLa PEG-Prom luciferase reporter, luminescence, overnight. AID 588405. 360,000 compounds, 1.7% hits;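 active = inhibition of at least 50% at 20 µM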
# PAX8 inh HTS – PAX8 transcriptional activity inhibition; 360,000 compounds, 1.2% hits; AID 652154; inhibition, % at 12.6 µM; RMG-I TPO-luciferase reporter, SteadyGlo, 24 h;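 active = mean replicate inhibition at least 60% with every replicate also reaching 60%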;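 note: luciferase light reporting Pax8 driven TPO promoter activity; plate controls were median of neutral control wells for no effect and mitoxantrone controls for full effect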
# EWS-Fli inh – blocks EWS/Fli oncoprotein-driven transcription; 350,000 compounds, 0.67% hits; A673 NR0B1-luciferase reporter, viability-normalised; inhibition, % at 12.6 µM;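 active = mean inhibition of at least 50% after viability correction, with every replicate also passing that limit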;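 note: firefly luciferase signal divided by Alamar Blue viability fluorescence both relative to DMSO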
# MITF TRPM1 inh – inhibitors of MITF-driven TRPM1 promoter in melanoma cells | AID 488899 | SK-MEL-5 TRPM1 promoter luciferase, 24 h | 330,000 compounds, 0.83% hits | inhibition, % at 12.5 µM;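 active = mean inhibition across replicates of 60% or more, whatever share of single replicates reaches that level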
# ABHD5 PLIN5 PPI – blocks binding of human ABHD5 to perilipin-5 | 360,000 compounds, 0.78% hits | inhibition, % at 4 µM | Split G. princeps luciferase complementation, luminescence, 4 h;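 active = inhibition above the mean inhibition across every tested compound plus 3 SD, cut at about 22% in these data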;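 note: 0% = DMSO only wells and the 100% control is not disclosed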
# Target sequence (Q00G26 whole entry, looked up): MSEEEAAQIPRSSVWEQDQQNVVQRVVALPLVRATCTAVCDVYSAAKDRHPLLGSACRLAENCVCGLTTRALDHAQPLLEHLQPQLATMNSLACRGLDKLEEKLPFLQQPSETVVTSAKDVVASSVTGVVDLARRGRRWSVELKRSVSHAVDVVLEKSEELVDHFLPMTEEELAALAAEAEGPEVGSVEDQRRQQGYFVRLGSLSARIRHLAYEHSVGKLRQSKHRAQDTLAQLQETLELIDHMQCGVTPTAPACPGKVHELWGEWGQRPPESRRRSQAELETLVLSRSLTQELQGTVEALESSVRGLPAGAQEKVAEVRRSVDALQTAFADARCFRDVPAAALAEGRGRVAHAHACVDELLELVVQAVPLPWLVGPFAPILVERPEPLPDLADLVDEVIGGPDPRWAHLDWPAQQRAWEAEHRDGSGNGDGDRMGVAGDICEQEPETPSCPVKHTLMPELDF
# Target sequence (Q8WTS1 whole entry, looked up): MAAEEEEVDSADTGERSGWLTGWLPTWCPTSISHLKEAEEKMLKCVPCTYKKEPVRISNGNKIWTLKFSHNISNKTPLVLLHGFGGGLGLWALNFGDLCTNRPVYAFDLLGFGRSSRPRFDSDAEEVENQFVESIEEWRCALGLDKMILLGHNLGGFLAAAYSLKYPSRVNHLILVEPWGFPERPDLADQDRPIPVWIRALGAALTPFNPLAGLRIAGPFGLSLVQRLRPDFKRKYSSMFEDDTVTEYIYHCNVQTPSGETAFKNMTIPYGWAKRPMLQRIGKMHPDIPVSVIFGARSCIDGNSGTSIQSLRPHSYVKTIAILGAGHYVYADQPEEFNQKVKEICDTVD
# Shn3 3UTR inh – Schnurri-3 reporter inhibition in Clone20 osteoblasts; inhibition, % at 12.5 µM; Clone20 osteoblast Shn3 3'UTR firefly luciferase, 24 h; 360,000 compounds, 0.52% hits;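 active = mean inhibition of at least 75% with every replicate also reaching 75%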;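 note: 0% = median of neutral control wells and 100% = pilot-screen positive control compound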
# * marks the source's active call; other numbers are inactive results; ? = inconclusive; . = not tested or not shown.
SMILES,Peg3 promoter,PAX8 inh HTS,EWS-Fli inh,MITF TRPM1 inh,ABHD5 PLIN5 PPI,Shn3 3UTR inh
O=C(CN1C(=O)NC2NC(=O)NC21)NN=C1CCCC1 (stereo not given),11.0,83.1*,-6.9,-1.9,8.3,-21.4
CCN1CCN(Cc2ccc(NC(=O)c3cc(NC(=O)c4cnn(-c5ccccc5)c4N)cc(OC)c3)cc2C(F)(F)F)CC1,-33.7,-1.7,61.3*,79.3*,12.1,15.4
O=C(c1cnn2c1NC(c1ccco1)CC2C(F)(F)F)N1CCN(c2cccc(Cl)c2)CC1 (stereo not given),50.1*,.,.,17.7,0.1,32.8
Cc1nn(CC(=O)Nc2ccc3c(c2)OCO3)c(C)c1Cl,-86.4,-6.5,-28.0,-24.3,0.0,-20.4
CN1C(=O)c2cc(NC(=O)c3ccc(F)cc3)ccc2OC[C@@H]2O[C@H](CC(=O)O)CC[C@@H]21,.,5.3,3.9,.,.,.
O=C(CSc1ccccn1)Nc1nonc1[N+](=O)[O-],104.3*,12.1,.,85.6*,5.7,95.1*
COc1ccc(C(=O)/C=C2\Sc3ccccc3N2C)cc1,-218.4,-70.1,-86.3,-8.9,8.1,-87.2
CN1C(=O)c2cc(NC(=O)C3CC3)ccc2OC[C@@H]2O[C@H](CC(=O)O)CC[C@@H]21,.,.,12.1,.,.,.
CCN1Cc2c(/C=C/c3ccccc3)nc3ccc(OC)cc3c2N(c2cccc(Cl)c2)C1,101.0*,17.9,?,49.7,-12.8,56.9
COc1ccc(CCNC(=O)c2cc([N+](=O)[O-])ccc2N2CCOCC2)cc1,18.6,8.5,-4.1,-4.1,6.8,7.5
Cc1noc(C)c1S(=O)(=O)N(C)C[C@@H]1Oc2ccc(NS(=O)(=O)c3ccccc3)cc2C(=O)N([C@@H](C)CO)C[C@@H]1C,.,6.6,-5.4,.,.,.
CC(C)NC(=O)N1CC(=O)N2[C@H](CO)[C@@H](c3ccc(C#CCN(C)C)cc3)[C@@H]2C1,.,-11.4,-2.7,.,.,.
N#Cc1nc(-c2ccc(OCc3ccc(Cl)cc3)cc2)oc1N1CCOCC1,56.0*,.,31.3,22.3,3.2,-4.6
C=C(C(=O)c1ccccc1)C(CC(=O)c1ccccc1)c1ccccc1 (stereo not given),99.5*,102.4*,.,47.7,4.9,88.7*
COc1cc(C2C3=C(COC3=O)OC(C)(C)Oc3cc4c(cc32)OCO4)cc(OC)c1OC (stereo not given),-20.8,93.4*,54.2*,54.2,-9.6,-0.5
CCS(=O)(=O)N1[C@H](C#N)[C@H](c2ccc(C#Cc3ccccc3F)cc2)[C@@H]1CO,.,-7.0,-29.4,.,.,.
CC=Cc1ccc2n(c1=O)C[C@@H]1[C@@H](CO)[C@H](C(=O)NCCc3ccccc3)[C@H]2N1C (mixture of isomers),.,6.7,-0.4,.,.,.
O=C1CSC(c2nn(-c3ccccc3)cc2-c2cc3ccccc3oc2=O)N1Cc1ccco1 (stereo not given),14.0,.,.,9.1,22.8*,3.4
CCC(C)c1ccc(NC(=S)NC2CCN(Cc3ccccc3)CC2)cc1 (stereo not given),77.3*,51.2,16.0,19.0,2.3,22.3
c1ccc2c(c1)[nH]c1c(N3CCC4(CC3)OCCO4)ncnc12,36.5,.,.,33.4,2.2,18.3
C[C@H](CO)N1C[C@H](C)[C@@H](CN(C)C(=O)CCC(F)(F)F)OCc2ccccc2-c2c(n(C)c3ccccc23)C1=O,.,4.8,12.1,.,.,.
COc1cccc(S(=O)(=O)N2CC3(CN[C@H](CO)c4[nH]c5cc(OC)ccc5c43)C2)c1,.,.,3.8,.,.,.
Cc1cccc(CS(=O)(=O)c2nnc([C@H](Cc3ccccc3)NC(=O)OC(C)(C)C)o2)c1,105.6*,.,.,74.9*,43.4*,96.9*
COC(=O)C[C@@H]1CC[C@H]2[C@@H](COc3ccc(NC(=O)c4cccc(Cl)c4)cc3C(=O)N2C)O1,.,12.1,-4.7,.,.,.
CC(=O)N1c2ccc(S(=O)(=O)NCC3CCC(C(=O)Nc4cc(C)ccn4)CC3)cc2CC1C (stereo not given),87.7*,5.4,.,22.5,-2.9,66.0
SMILES,Peg3 promoter,PAX8 inh HTS,EWS-Fli inh,MITF TRPM1 inh,ABHD5 PLIN5 PPI,Shn3 3UTR inh
CCOC(=O)C1=C(C)N=C2SCCC(=O)N2C1c1sccc1C (stereo not given),14.3,.,.,5.6,0.1,3.8
O=C(CNc1cccc([N+](=O)[O-])c1)N/N=C/c1ccc([N+](=O)[O-])o1,14.2,49.4,25.7,77.9*,-1.4,17.5
COc1cc(CN2CCc3ccccc3C2)ccc1O,48.9,40.7,36.2,28.7,-1.8,95.4*
Cc1ccc(S(=O)(=O)N(C)C[C@H]2Oc3c(NC(=O)c4cnccn4)cccc3C(=O)N([C@H](C)CO)C[C@H]2C)cc1,.,-7.3,0.2,.,.,.
Cc1ccc(C(=O)O/N=C(\N)c2ccccn2)cc1C,76.0*,82.6*,74.4*,52.5,-0.6,45.4
Cc1ccc(S(=O)(=O)N2CCCCC2CCNC(=O)C(=O)NCc2ccncc2)cc1 (stereo not given),37.0,76.4*,2.8,35.3,4.7,13.9
CCOC(=O)c1c2c(n(Cc3ccccc3)c1C)C(=O)C(=O)c1ccccc1-2,93.4*,125.3*,68.9*,.,-33.8,88.5*
COc1ccc(NC(=O)Nc2ccc3c(c2)[C@@H]2C[C@@H](CC(=O)N4CCc5ccccc5C4)O[C@H](CO)[C@@H]2O3)cc1,.,71.3*,-6.0,.,.,.
O=C1CN(S(=O)(=O)Cc2ccccc2)C[C@H]2[C@H](c3ccc(C#CC4CC4)cc3)[C@H](CO)N12,.,5.4,7.2,.,.,.
COc1cccc(OCC(O)CN2CCC(CN3C(=O)c4cccc5cccc(c45)C3=O)CC2)c1 (stereo not given),19.2,29.2,27.5,1.1,-4.2,26.6
C[C@@H]1CCCCO[C@@H](CN(C)Cc2ccc(C(F)(F)F)cc2)[C@@H](C)CN([C@@H](C)CO)C(=O)c2cc(NS(=O)(=O)c3ccc(F)cc3)ccc2O1,.,86.1*,-0.5,.,.,.
COc1cc(NCCCCCCCN)c2ncccc2c1,1.2,.,.,11.8,-3.5,2.9
CC(C)N(C(=O)COC(=O)c1ccccc1C(=O)c1ccc(Cl)c([N+](=O)[O-])c1)C(C)C,73.5*,35.7,?,44.8,-0.3,-1.9
CCC(=O)N(C1=C(NC)C(=O)c2ccccc2C1=O)C(C)C,30.4,74.0*,-6.2,35.1,-5.5,-18.3
Cc1c(C#N)c(O)n(CCO)c(=O)c1N=Nc1ccc2c(c1)COC2=O,20.1,-17.4,12.0,61.8*,4.8,-2.8
Cc1nc2ccc(NC(=O)c3cc([N+](=O)[O-])cc([N+](=O)[O-])c3Cl)cc2s1,-109.5,-3.4,-8.1,11.5,55.5*,20.4
Cc1ccc(NC(=O)CSc2nnc(-c3ccc(S(=O)(=O)N4CCCC4)cc3)o2)cc1C,60.1*,.,.,14.1,6.8,13.8
CCN(CC)CCNC(=O)COc1ccc(OC)cc1,-5.1,12.3,-2.6,-5.5,-11.4,-3.8
COC(=O)c1c(NC(=O)c2ccc(C(=O)c3ccccc3)cc2)sc2c1CC(C)(C)NC2(C)C,94.0*,6.8,10.8,.,-0.4,-28.6
COc1ccc(NC(=O)Nc2ccc3c(c2)[C@@H]2C[C@H](CC(=O)N4CCc5ccccc5C4)O[C@@H](CO)[C@@H]2O3)cc1,.,-20.6,-2.2,.,.,.
O=c1[nH]c(/C=C\c2cccnc2)c([N+](=O)[O-])c(=O)[nH]1,16.9,0.1,2.3,6.8,4.7,-23.9
